Data from article PMC4336329 (PLoS ONE, 2015).
About 14,000 (4.5%) of roughly 310,000 compounds showed an effect of 50% or more. Effects have a minus sign here. The full list was thinned out, with strong results kept by preference.

These compounds were tested against human ether-à-go-go-related gene (hERG) potassium channel (human, UniProt Q12809) (assay: primary screen, population patch clamp on CHO cells stably expressing hERG; higher = less effect of the substance).
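Also: peak tail current of the secondary pulse compared with the same well before compound.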

human ether-à-go-go-related gene (hERG) potassium channel, sequence (Q12809 whole entry, looked up): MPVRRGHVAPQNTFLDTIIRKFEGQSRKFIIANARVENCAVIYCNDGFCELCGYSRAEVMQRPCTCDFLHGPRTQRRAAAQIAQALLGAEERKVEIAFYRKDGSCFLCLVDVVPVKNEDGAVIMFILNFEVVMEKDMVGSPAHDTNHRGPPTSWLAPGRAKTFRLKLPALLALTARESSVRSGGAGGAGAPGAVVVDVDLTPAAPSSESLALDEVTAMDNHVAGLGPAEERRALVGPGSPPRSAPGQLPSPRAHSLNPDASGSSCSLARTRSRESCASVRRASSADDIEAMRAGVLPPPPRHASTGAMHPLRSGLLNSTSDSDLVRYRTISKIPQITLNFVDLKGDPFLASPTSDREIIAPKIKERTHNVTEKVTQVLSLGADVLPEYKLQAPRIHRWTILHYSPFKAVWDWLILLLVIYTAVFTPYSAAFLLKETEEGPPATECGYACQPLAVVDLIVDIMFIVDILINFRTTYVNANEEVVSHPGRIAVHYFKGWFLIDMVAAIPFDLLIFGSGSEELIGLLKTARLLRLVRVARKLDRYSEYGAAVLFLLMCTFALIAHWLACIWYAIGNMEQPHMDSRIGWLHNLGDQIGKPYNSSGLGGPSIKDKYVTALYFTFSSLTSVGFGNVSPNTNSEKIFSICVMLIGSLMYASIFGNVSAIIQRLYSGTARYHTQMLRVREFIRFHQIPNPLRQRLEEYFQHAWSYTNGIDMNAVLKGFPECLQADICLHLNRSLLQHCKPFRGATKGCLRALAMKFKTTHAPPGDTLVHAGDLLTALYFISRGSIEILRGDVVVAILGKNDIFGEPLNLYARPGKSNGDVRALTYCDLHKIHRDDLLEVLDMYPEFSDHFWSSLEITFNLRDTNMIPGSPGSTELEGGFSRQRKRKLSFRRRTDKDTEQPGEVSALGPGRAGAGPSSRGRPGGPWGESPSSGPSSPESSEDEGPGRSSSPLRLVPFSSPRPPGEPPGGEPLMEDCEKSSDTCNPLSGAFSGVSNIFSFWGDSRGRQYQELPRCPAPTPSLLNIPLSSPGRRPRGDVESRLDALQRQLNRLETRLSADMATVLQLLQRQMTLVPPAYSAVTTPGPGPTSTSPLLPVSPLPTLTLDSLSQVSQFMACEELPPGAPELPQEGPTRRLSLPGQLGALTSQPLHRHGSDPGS

Compound	hERG current change (%, negative = inhibition) at 10uM
CSc1ncc(CN2CCN(CCC(C)C)C(CCO)C2)cn1 (stereo not drawn)	-1.45%
Cc1nn(-c2ccccc2)c2nc(-c3ccncc3)cc(C(=O)NCc3ccco3)c12	-66.6%
Br.Cn1c(=N)n(CC(=O)c2ccc(Br)s2)c2ccccc21	-6.86%
CSc1nc(N(C)C)c2ccccc2n1	-19%
Cn1nnnc1SCC(=O)N1c2ccccc2Sc2ccc(Cl)cc21	-16.4%
CC(C)(C)c1ccc(OCC(=O)NCCN2CCCC2)cc1.Cl	-33.7%
CCOC(=O)c1c(NC(=O)CSc2nc3ccccc3[nH]2)sc2c1CC(C)(C)NC2(C)C	-45.2%
CCN1C(=O)[C@H]2[C@@H](c3ccc(-c4ccc(OC)cc4)cc3)N[C@@](Cc3ccccc3)(C(=O)OC)[C@H]2C1=O.O=C(O)C(F)(F)F	3.09%
COC(=O)N(NC(=O)C(O)(c1ccccc1)c1ccccc1)c1ccccc1	9.59%
CN(C)CC1CCCCC1OC(=O)c1ccc(Br)cc1.Cl (stereo not drawn)	-7.82%
O=C1CC[C@H](OCc2ccccc2)CCN1[C@H](CSc1ccccc1)Cc1ccccc1	-51%
COc1ccc(CN2C3CCCC2CC(NC(=O)Nc2ccccc2C)C3)cc1 (stereo not drawn)	-59%
C=CCn1c(SCC(=O)O)nnc1-c1cccc(Cl)c1	4.71%
COC(=O)c1ccc2c(c1)C(C)(C)C(/C=C/c1ccc(OC)c(OC)c1OC)=[N+]2C.[I-]	-2.88%
CCOC(=O)C1C(c2ccc(Cl)cc2)NC(=S)NC1(O)C(F)(F)F (stereo not drawn)	16.7%
O=C(COc1ccc2c3c(c(=O)oc2c1)CCC3)NC1CCN(Cc2ccccc2)CC1	-24.9%
COc1cc(/C=C/c2cccc[n+]2C)ccc1OCC(=O)Nc1ccccc1C.[I-]	8.13%
Cc1ccc2[nH]c3c(N4CCN(Cc5ccccc5)CC4)ncnc3c2c1	-72.3%
CCOc1ccccc1CN1CCN(Cc2cc(=O)c3ccccc3[nH]2)CC1CCO (stereo not drawn)	-66.6%
O=C(CSc1nnc(CN2CCCCC2)n1-c1ccccc1)c1ccc2c(c1)OCO2	-25.4%
O=C(NCCCN1CCN(c2ccc(F)cc2)CC1)NC12CC3CC(CC(C3)C1)C2	-73.2%
CCC1CCCN1Cn1cnc2c([nH]c3ccccc32)c1=O (stereo not drawn)	-62.1%
Cc1csc(NC(=O)CS(=O)(=O)c2ccccc2)n1	-18.1%
O=C(Cc1ccccc1)N1CCC(c2nc3ccccc3[nH]2)CC1	-18.9%

Compound	hERG current change (%, negative = inhibition) at 10uM
CC1CCN(S(=O)(=O)c2c[nH]c(=O)[nH]c2=O)CC1	6.09%
NC(=O)c1nsc(C(=O)N(Cc2cccnc2)C(C(=O)NCc2ccc(F)cc2)c2ccc(F)cc2)c1N (stereo not drawn)	0.71%
O=C(c1ccc(Cl)c(S(=O)(=O)N2CCCC2)c1)N1CCN(c2ccccn2)CC1	-31.3%
Cc1ncc(S(=O)(=O)C(C)(C)C)c(N)n1	2.37%
NNC(=O)c1ccc(COc2ccc3c(c2)CCC3)o1	0.852%
CCCCOC(=O)C(C#N)c1nc2ccccc2nc1N1CCN(Cc2ccc3c(c2)OCO3)CC1 (stereo not drawn)	-7.01%
Cc1cccn2c(=O)c(/C=C(\C#N)C(=O)NCc3ccco3)c(N3CCCCC3)nc12	-37.8%
Cc1nn(Cc2ccccc2)c(C)c1C(=O)N1CCN(CC(=O)Nc2ccccc2Cl)CC1	-50.3%
COc1ccc(C(=O)Nc2ccnn2C2CCN(C3CCC3)CC2)cc1	20.7%
COCCn1c(SCC(=O)Nc2ccc(S(=O)(=O)N3CCOCC3)cc2)nc2ccccc21	-58.8%
O=C(O)c1cccc(CSc2nc(-c3ccc(Cl)cc3)cc(C(F)(F)F)n2)c1	-0.199%
CCn1c(CNC(=O)COc2c(C)cccc2C)nnc1SCC(=O)Nc1nccs1	-51.8%
CCN1CCN(Cc2ccc(NC(=O)c3cc(NC(=O)c4cc(C)on4)cc(OC)c3)cc2C(F)(F)F)CC1.O=C(O)C(F)(F)F	-28.7%
Cc1ccc(C(=O)NCCNC(=O)c2ccc(C)nc2)cc1	5.21%
Cc1ccc(-c2nnc(SCC(=O)Nc3ccc(S(=O)(=O)N4CCCCCC4)cc3)o2)cc1	-7.29%
Cc1ccccc1C(=O)NNC(=O)C1CC(=O)N(Cc2ccccc2)C1 (stereo not drawn)	2.19%
COc1cccc(NC(=O)c2nnn(CC(=O)Nc3cc(C)cc(C)c3)c2N)c1	13.5%
CC(C)C[C@@H](CC#N)N1CCN(CCc2ccccc2)CCC1=O	2.01%
Cc1ccc(-c2nc(CN3CCCCC3CCN3CCCC3=O)c(C)o2)o1 (stereo not drawn)	-51.5%
Cc1ccc(-n2nnnc2SCC(=O)N2CCCCC2)cc1	-3.3%
CN(C)CCCNc1ncnc2c1c(-c1ccccc1)cn2-c1ccccc1	-64.4%
CCn1c(SCC(=O)Nc2ccc(OCc3ccccc3)cc2)nnc1-c1ccco1	-0.171%
COc1ccccc1CC(=O)NC1CCCc2ccccc21 (stereo not drawn)	-32.8%
O=C(NCc1ccco1)c1ccc(Cl)c(S(=O)(=O)N2CCOCC2)c1	-7.4%

Compound	hERG current change (%, negative = inhibition) at 10uM
Cc1c(NC(=O)c2cc(-c3ccc(Cl)cc3)on2)c(=O)n(-c2ccccc2)n1C	-55.1%
O=c1c2c(-c3ccc(Cl)cc3)csc2nc2n1CCC2	-28.9%
O=C(CCCCCNC(=O)N1CCn2c1nc1ccccc12)NCCc1ccccc1	9.42%
Cc1cc(NS(=O)(=O)c2cccs2)no1	-3.03%
Cc1c(NC(NC(=O)CF)C(Cl)(Cl)Cl)c(=O)n(-c2ccccc2)n1C (stereo not drawn)	4.94%
CCOC(=O)c1sc(NC(=O)CCN2CCN(CC)CC2)c(C(=O)OCC)c1C	-88.9%
Cc1ccc(OCC(=O)Nc2cc(S(=O)(=O)N3CCCCC3)ccc2N2CCN(C)CC2)c(C)c1	-57.7%
Cc1nccn1Cc1ccccc1	25.1%
CCOC(=O)C(C(=O)Nc1ccc(C)cc1)C1CCCCC1 (stereo not drawn)	0.407%
COc1cccc(OCC(=O)Nc2c3c(nn2-c2ccccc2)CS(=O)(=O)C3)c1	-48.5%
Cc1cc(C)c(NC(=O)c2cn3c4c(c(N5CCN(C)CC5)c(F)cc4c2=O)OCC3C)c(C)c1 (stereo not drawn)	-51.7%
CCCn1nnnc1NCc1ccc(C(C)C)cc1	4.94%
Cn1c(=O)n(C)c2cc([N+](=O)[O-])c(N3CCNCC3)cc21	5.58%
O=C(/C=C/c1ccccc1)NC(=S)NNC(=O)Cc1cccs1	22.5%
CC1COc2c(N3CCN(C)CC3)c(F)cc3c(=O)c(C(=O)O)cn1c23 (stereo not drawn)	18.2%
CC(=O)Nc1cc(C(=O)N2CCC3(CC2)OCCO3)ccc1Sc1ccc(F)cc1	2.37%
COc1ccc2[nH]cc(C(O)CN3CCC(C(N)=O)CC3)c2c1 (stereo not drawn)	12%
Cc1ccc(CSCCNC(=O)c2ccc(C)cc2)cc1	19.1%
O=C(Cn1cc(C(=O)c2ccccc2F)c2ccccc21)NC1CC1	-4.44%
Cc1nc2c3cc(F)ccc3n(Cc3ccccc3F)c2s1	-5.77%
Cc1ccc(C(c2sc3nc(C)nn3c2O)N2CCN(c3ccc(F)cc3)CC2)cc1 (stereo not drawn)	-65.2%
Cn1c(C(=O)NC2CCCCC2)cc2sccc21	-7.87%
COc1cnc(-c2ccccn2)nc1N(C)c1ccccc1	14.2%
O=C(COc1ccc2ccccc2c1)N1CCN(C2CCN(Cc3ccccc3)CC2)CC1	-77.7%

Compound	hERG current change (%, negative = inhibition) at 10uM
Cc1ccc(NC(=O)/C=C/c2ccc3c(c2)OCO3)cc1S(=O)(=O)N1CCOCC1	-13%
CC1N(C)c2cc(NC(=O)c3cccs3)c(P(=O)(Nc3ccc([N+](=O)[O-])cc3)N3CCOCC3)cc2C1(C)C (stereo not drawn)	12.2%
O=c1c2ccccc2nc(Cc2ccccc2)n1-c1ccc(O)cc1	-23.9%
COC(=O)c1ccc(OCCN2CCCCCC2)cc1.O=C(O)C(=O)O	-1.51%
O=C(CCCOc1ccccc1)N1CCc2ccccc2C1	0.877%
Cn1cc(CN2CCCC(CNC(=O)c3ccc4c(c3)OCO4)C2)c2ccccc21 (stereo not drawn)	-43.6%
COCCCNC(=O)Cn1nc(-c2ccccc2OC)ccc1=O	18%
Cc1ccc(OC(=O)CCc2c(C)nc3ncnn3c2C)cc1	-8.47%
COCCCn1c(C(=O)N2CCOCC2)cc2c(=O)n3cccc(C)c3nc21	-11.4%
O=C(CC(c1ccccc1)c1cc(Br)ccc1O)NCCCN1CCOCC1 (stereo not drawn)	-31.3%
O=C(c1ccc2c(c1)N(Cc1ccccc1)CCS2)N1CCOCC1	-29.7%
CC(C)N1CCc2c(sc(NC(=O)C3CCCCC3)c2C(N)=O)C1.Cl	-21.7%
CC(=O)Nc1cc(C(=O)N2CCc3ccccc3C2)ccc1Sc1ccc(F)cc1	-55.4%
COc1ccccc1NS(=O)(=O)c1ccc(-c2cc(C)no2)s1	-69.5%
COc1ccc(C(=O)N2CCN(c3ccc(C)cc3C)CC2)cc1OC	-68.5%
CC(C)(O)C(=O)NN(Cc1ccccc1)c1ccccc1	16.2%
O=[N+]([O-])c1cc(C(F)(F)F)ccc1NCCOc1ccccc1	-3.64%
COc1ccc(OC)c(S(=O)(=O)NCC(c2ccc3c(c2)OCO3)N2CCOCC2)c1 (stereo not drawn)	-28.4%
CN1CCN(c2nc3c(c(=O)[nH]c(=O)n3C)n2CCSc2nnnn2-c2ccccc2)CC1	-17%
CCCC1CC(C)(/C(C)=N\NC(N)=S)OC1=O (stereo not drawn)	12.4%
CCN(CC)C(=O)CSc1nnc(-c2cccs2)n1Cc1ccco1	-11%
O=c1c2ccccc2nc(-c2ccccc2)n1Cc1ccco1	-30.5%
O=C(c1ccc2ccccc2c1)N1CCCC1	19.2%
COc1ccc(/C=N\NC(=O)c2cc(O)c(O)c(O)c2)cc1CN1CCN(c2ccc(F)cc2)CC1	14.6%
